The list is not random: actives were taken first. Their share in the collection is about 2.4%.
D2 ag-1: human D2 receptor agonism in beta-arrestin assay; activation, % (test concentration not listed); DiscoveRx PathHunter D2 beta-arrestin, luminescence, 90 min; 100% = 57 uM dopamine signal; 0.084% of 360,000 active; P14416; AID 624465; in the data active = activation above about 40%; inconclusive = between about 15% and that limit
Target sequence (P14416 whole entry, looked up): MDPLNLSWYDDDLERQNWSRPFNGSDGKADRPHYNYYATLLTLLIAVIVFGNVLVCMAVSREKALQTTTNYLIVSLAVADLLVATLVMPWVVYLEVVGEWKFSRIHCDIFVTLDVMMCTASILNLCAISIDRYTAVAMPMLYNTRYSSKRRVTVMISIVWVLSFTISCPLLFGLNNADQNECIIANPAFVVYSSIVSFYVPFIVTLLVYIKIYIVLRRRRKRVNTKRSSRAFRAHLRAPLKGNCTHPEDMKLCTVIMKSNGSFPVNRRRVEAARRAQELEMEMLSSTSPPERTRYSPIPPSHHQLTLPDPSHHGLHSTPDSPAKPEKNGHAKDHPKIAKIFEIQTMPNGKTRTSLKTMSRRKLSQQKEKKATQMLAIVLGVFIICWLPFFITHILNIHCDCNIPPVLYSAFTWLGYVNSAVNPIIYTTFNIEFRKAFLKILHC
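Agonist mode: compounds alone added to overnight-plated D2 PathHunter cells for 90 min at 37 C, with 57 uM final dopamine (EC100) defining full response. Beta-arrestin recruitment detected by chemiluminescent reagent, read after 1 h at ambient temperature.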
D2 PAM-1: potentiates the human D2 dopamine receptor allosterically | P14416 | DiscoveRx D2 beta-arrestin cells, luminescence, 90 min; 100% = 57 uM dopamine signal | potentiation, % (concentration not given with the values) | 0.23% of 360,000 active | AID 624464; in the data active = potentiation above about 50%; inconclusive = mostly about 30% to 49%
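D2 cells co-treated with compound plus 50 nM dopamine (EC20) for 90 min at 37 deg C to detect potentiation. Beta-arrestin recruitment was read as enzyme-fragment luminescence after 1 h at ambient temperature. Full response was set by 57 uM dopamine.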
D2 PAM-2: positively modulates the human D2 dopamine receptor allosterically; HEK293 T-REx D2, calcium flux, EC20 dopamine potentiation; 0.34% of 340,000 active; AID 485347; potentiation, % at 10 µM;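 active = potentiation over 3 SD above the plate norm, cut at about 30% in these data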; note: 0% is about no effect
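Primary screen. Calcium kinetics in induced HEK293 T-REx D2 cells: compound pre-addition 180 s, EC20 dopamine, 180 s more.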
D2 ag-2: agonists of human D2 dopamine receptor; activation, % at 2 µM; HEK293 T-REx D2 cells, calcium flux agonist mode; AID 485358; 0.53% of 340,000 active;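 active = activation over 3 SD above normal in the single-dose calcium agonist read, cut at about 30% in these data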; note: 0% is about no effect
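Agonism is scored from calcium flux in a force-coupled, inducible HEK293 cell line expressing D2, read kinetically for 180 s after compound addition against dopamine controls.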
D2 antagonist: antagonists of human D2 dopamine receptor | P14416 | HEK293 TREx D2 cells, calcium flux, dopamine EC80 | inhibition, % at 10 µM | 2% of 340,000 active | AID 485344; in the data active = inhibition above about 30%; inactive = below that, where a call was filed; note: 0% is about no effect
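Overnight-induced (tetracycline, 30 C) HEK293 T-REx cells carrying force-coupled D2 receive a no-wash calcium dye, then compound, then EC80 dopamine at 180 s; signals are read kinetically throughout.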
* hit, by the source's call.

`CC1CCN(S(=O)(=O)c2cn(CC(=O)Nc3ccc(F)c(Cl)c3)c(=O)c3ccccc23)CC1` gave D2 PAM-2 0 and D2 ag-2 -1.
For CCOc1ccc(/C=N/n2c(-c3ccccc3)n[nH]c2=S)cc1 the results were D2 ag-1 inconclusive, D2 PAM-1 -1, D2 PAM-2 -8, D2 ag-2 -2 and D2 antagonist 41*.
`CCOc1cc(/C=C(\C#N)C(=O)Nc2ccc(OC)cc2)ccc1OCc1cc(=O)n2nc(CC)sc2n1` gave D2 PAM-2 21 and D2 ag-2 0.
`CN(C)c1ccc(/C=C/c2ccc3ccccc3n2)cc1` gave D2 ag-1 -1, D2 PAM-1 -1, D2 PAM-2 6, D2 ag-2 24 and D2 antagonist -24.
Screening O=C(Nc1ccc(N2CCN(Cc3ccccc3Cl)CC2)cc1)c1cccnc1 returned D2 ag-1 0, D2 PAM-1 -6, D2 PAM-2 -3, D2 ag-2 1 and D2 antagonist 15.
CC1=Nc2ccccc2/C1=C/c1nc(-c2ccc(C)s2)oc1O was read as D2 ag-1 -5 and D2 PAM-1 -10.
Screening CCC(=O)Nc1cccc(-c2cn3c(C)csc3n2)c1 returned D2 PAM-2 10 and D2 ag-2 0.
Screening COc1ccc2nc3sc(C(=O)N4CCN(c5ccc(F)cc5)CC4)cc3cc2c1 returned D2 PAM-2 -2 and D2 ag-2 0.
COc1cc(C(=O)OCC(=O)Nc2ccccc2C(=O)NC2CC2)c([N+](=O)[O-])cc1OC was read as D2 ag-1 -1, D2 PAM-1 0, D2 PAM-2 -10, D2 ag-2 0 and D2 antagonist 34*.
For COc1cc2[nH]c(C(=O)NCC3CCCO3)cc2c(OC)c1OC (configuration not stated) the results were D2 ag-1 -1, D2 PAM-1 -24, D2 PAM-2 -24, D2 ag-2 0 and D2 antagonist 55*.
O=C(Nc1cccc(F)c1)c1ccc(-c2ccccc2C(F)(F)F)o1 was read as D2 PAM-2 -3, D2 ag-2 2 and D2 antagonist -32.
Screening CC(=O)Nc1ccc(S(=O)(=O)Nc2ccc(F)c([N+](=O)[O-])c2)cc1 returned D2 ag-1 -9, D2 PAM-1 1, D2 PAM-2 -14, D2 ag-2 2 and D2 antagonist 43*.
Cn1c(NCCO)nc2c(c1=O)C1(CCCCC1)Cc1ccccc1-2 was read as D2 ag-1 -6, D2 PAM-1 -15, D2 PAM-2 -8, D2 ag-2 2 and D2 antagonist 68*.
`Cc1ccc(C)c(OCCn2c(C3CC(=O)N(Cc4ccc(F)cc4)C3)nc3ccccc32)c1` (configuration not stated) gave D2 PAM-2 2 and D2 ag-2 1.
`CCOC(=O)c1c(C)oc2c1c1c(c3ccccc32)OCN(Cc2cccnc2)C1` gave D2 ag-1 inconclusive, D2 PAM-1 113*, D2 PAM-2 1, D2 ag-2 0 and D2 antagonist -4.
`Cc1ccccc1NC(=O)c1ccc(CN2CCc3ccccc3C2)cc1` gave D2 ag-1 -1 and D2 PAM-1 -15.
Screening Cc1nn2c(=O)cc(CSc3nc4ccccc4[nH]3)nc2s1 returned D2 ag-1 -1, D2 PAM-1 -4, D2 PAM-2 15, D2 ag-2 1 and D2 antagonist 39*.
CNc1nc2c3ccccc3n(C(C)=O)c2s1 was read as D2 ag-1 -1, D2 PAM-1 -12, D2 PAM-2 -13, D2 ag-2 0 and D2 antagonist 6.
`O=[N+]([O-])c1cc([N+](=O)[O-])c2n[nH]c(-c3ccccc3)c2c1` gave D2 ag-1 5, D2 PAM-1 8, D2 PAM-2 2, D2 ag-2 0 and D2 antagonist 0.
Screening Nc1nc2c(s1)CCc1c-2cnn1-c1ccccc1 returned D2 ag-1 40*, D2 PAM-1 8, D2 PAM-2 6, D2 ag-2 -2 and D2 antagonist 7.
Screening Cc1ccc(C)c(S(=O)(=O)c2nnn3c2nc(NC2CCCC2)c2sccc23)c1 returned D2 PAM-2 -4 and D2 ag-2 0.
For CC(C)Cn1cnc2c1c(=O)n(CC(=O)NC(=O)NC(C)(C)C)c(=O)n2Cc1ccccc1 the results were D2 ag-1 -3, D2 PAM-1 2, D2 PAM-2 31*, D2 ag-2 0 and D2 antagonist 14.
`CN(c1ccccc1C(=O)Nc1ccc2c(c1)OCO2)S(C)(=O)=O` gave D2 ag-1 -2, D2 PAM-1 -4, D2 PAM-2 38*, D2 ag-2 0 and D2 antagonist -11.
For Cc1ccc2c(c1)C(=O)OC(C(=O)Nc1ccc(C(=O)O)cc1)C2 (configuration not stated) the results were D2 PAM-2 -13 and D2 ag-2 0.
Screening Cc1cccc(NC(=S)NC2CC3CCCC(C2)N3Cc2ccccc2)c1C (configuration not stated) returned D2 ag-1 -2, D2 PAM-1 -21, D2 PAM-2 -28, D2 ag-2 0 and D2 antagonist 105*.
CC(NC(=O)c1ccc2c(c1)sc1nc(-c3ccc(F)cc3)cn12)C12CC3CC(CC(C3)C1)C2 (configuration not stated) was read as D2 PAM-2 -7 and D2 ag-2 0.
For COc1cc(OC)cc(C(=O)NCc2cccnc2)c1 the results were D2 ag-1 0, D2 PAM-1 -39, D2 PAM-2 30*, D2 ag-2 1 and D2 antagonist -7.
`Cc1c(C)c2ccc(OCC(=O)Nc3ccccn3)cc2oc1=O` gave D2 ag-1 -3, D2 PAM-1 -4, D2 PAM-2 10, D2 ag-2 0 and D2 antagonist 36*.
Screening O=C(CCCN1Cc2ccccc2C1)c1ccc(F)cc1 returned D2 ag-1 -3, D2 PAM-1 -23, D2 PAM-2 -6, D2 ag-2 0 and D2 antagonist 79*.
Screening COc1ccc(OCC(=O)OCc2cc(=O)n3nc(C4CCCCC4)sc3n2)cc1 returned D2 PAM-2 1 and D2 ag-2 2.
`Cc1cc(C)c(S(=O)(=O)N2CCCC2=O)c(C)c1N(C)S(C)(=O)=O` gave D2 ag-1 -3, D2 PAM-1 -2, D2 PAM-2 -7, D2 ag-2 1 and D2 antagonist 38*.
For COc1ccc(CCn2c(=O)c3cccnc3n(CC(=O)Nc3c(C)cc(C)cc3C)c2=O)cc1OC the results were D2 PAM-2 2 and D2 ag-2 0.

Compound activity deposited in PubChem BioAssay by National Center for Advancing Translational Sciences (NCATS).
